According to PubChem BioAssay (NCI):
About 83,000 compounds went through this panel and 20% of them were active in at least one assay; those are over-represented in the sample as a whole.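 The test compound was applied at a single concentration to cells in 96-well plates for 48 hours, and percent growth was recorded.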 The source made the active and inactive calls. Rule for the calls: active = growth percent below 10; inactive = the rest.

How the values were obtained:
Assay in all cases: NCI-60 one-dose screen, 48 h (100 = growth as untreated, 0 = no growth, -100 = all killed)
Conditions in all cases: 10 µM unless noted
[1] = test system: HCT-15 colon
[2] = test system: HT29 colon
[3] = test system: SNB-75 CNS
[4] = test system: SNB-19 CNS
[5] = test system: U251 CNS
[6] = test system: PC-3 prostate
[7] = test system: SK-MEL-5 melanoma
[8] = test system: UACC-62 melanoma
[9] = test system: LOX IMVI melanoma
[10] = test system: SK-MEL-28 melanoma
[11] = test system: SK-MEL-2 melanoma
[12] = test system: EKVX NSCLC
[13] = test system: SN12C renal
[14] = test system: UO-31 renal
[15] = test system: TK-10 renal
[16] = test system: ACHN renal
[17] = test system: CAKI-1 renal
[18] = test system: A498 renal
[19] = test system: CCRF-CEM leukemia
[20] = test system: MOLT-4 leukemia

Measured: growth

COc1ccc2nc3ccccc3c(NCc3ccc(F)cc3)c2c1
active: [1] 4.11% | [2] 0.209% | [7] -6.56% | [9] -66.7% | [14] -8.18% | [16] 5.65% | [17] 7.16% | [18] -8.16% | [20] 0.544%
inactive: [3] 23.8% | [4] 17.7% | [5] 22.1% | [6] 17.1% | [8] 39.1% | [10] 35.3% | [11] 35% | [12] 22.4% | [13] 17% | [15] 37.8% | [19] 18.4%

C#Cc1cccc(Nc2nc3ccc([N+](=O)[O-])cc3nc2Nc2cccc(C#C)c2)c1
active: [1] -69.4% | [2] -75.9% | [3] -91.9% | [4] -19.2% | [5] -91.1% | [6] -41.9% | [7] -88.9% | [8] -39.3% | [9] -93.2% | [10] -69.4% | [11] -53.8% | [12] -12% | [13] -39.1% | [14] -84.1% | [15] -34.4% | [16] -1.34% | [17] -25.8% | [18] -20.3% | [19] -33.9% | [20] -47.5%

N#C/C(=C\c1ccc(-c2ccc(Cl)cc2)o1)c1ccc(Cl)cc1
inactive: [1] 79.2% | [2] 61.2% | [3] 14% | [4] 62% | [5] 21.6% | [6] 74.8% | [7] 91.4% | [8] 78.7% | [9] 49.2% | [10] 99.7% | [11] 96.5% | [12] 49.5% | [13] 30% | [15] 14.6% | [17] 38.4% | [18] 82.5% | [19] 66.6% | [20] 85.6%
active: [14] -11.6% | [16] -20.1%

Cc1cscc(C)c1=S
active: [1] 9.4% | [16] -5.99%
inactive: [2] 19.5% | [3] 108% | [4] 100% | [5] 80% | [6] 77% | [7] 90.2% | [8] 90% | [9] 70.4% | [10] 120% | [11] 11.9% | [12] 110% | [13] 87.5% | [14] 70.5% | [15] 92.4% | [17] 51.2% | [18] 128% | [19] 91.1% | [20] 81.2%

C/C(=C(/c1ccc(Cl)cc1)c1ccc(OCCCN(C)C)cc1)c1ccc(Cl)cc1
inactive: [1] 50.4% | [2] 16.3% | [3] 96.4% | [4] 97.3% | [5] 75.9% | [6] 84.8% | [7] 93.8% | [8] 109% | [9] 78.1% | [10] 99.5% | [11] 98.5% | [12] 98.4% | [13] 93.9% | [14] 72.7% | [15] 103% | [16] 104% | [17] 87.3% | [18] 94.8% | [19] 73.3% | [20] 71.7%

O=c1nc(Nc2nc3ccccc3s2)[nH]c(=O)c2ccccc12
inactive: [1] 99.2% | [2] 108% | [3] 76.5% | [4] 95.6% | [5] 98.6% | [6] 105% | [7] 99.6% | [8] 99% | [9] 95.7% | [10] 110% | [11] 110% | [12] 95.2% | [13] 98.6% | [14] 89.4% | [15] 119% | [16] 89.8% | [17] 85.2% | [18] 77.4% | [19] 106% | [20] 102%

CCn1cc(C(=O)NN=C2CCCCCC2)c(=O)c2ccc(C)nc21
inactive: [1] 86.2% | [2] 99.7% | [3] 76.2% | [4] 88.5% | [5] 94.6% | [6] 82.7% | [7] 87.1% | [8] 73.2% | [9] 95% | [10] 93.8% | [11] 105% | [12] 93.2% | [13] 85.5% | [14] 75.2% | [15] 95.7% | [16] 84.7% | [17] 79.9% | [18] 58% | [19] 91.7% | [20] 71%

COc1ccc2[nH]cc(-c3nc(-c4cn(C)c5ccncc45)cs3)c2c1
active: [1] -47.7% | [2] -33.6% | [5] -71.5% | [9] -88.3% | [12] -14.1% | [19] -20.3%
inactive: [3] 110% | [4] 14.6% | [6] 48.5% | [7] 50.2% | [8] 101% | [10] 91.4% | [11] 93% | [13] 96.2% | [14] 77.6% | [15] 78.6% | [16] 83.9% | [17] 67.2% | [18] 89.1% | [20] 63%

Cn1cc(-c2nonc2-c2c[nH]c3ccccc23)c2ccccc21
inactive: [1] 16.6% | [4] 12.8% | [5] 12.4% | [6] 20.7% | [7] 21.2% | [9] 23.5% | [10] 41.6% | [11] 51.2% | [12] 26% | [13] 23.4% | [14] 15.6% | [15] 47.7% | [16] 31.1% | [17] 20.4%
active: [2] 5.85% | [3] -18.2% | [8] 8.21% | [18] -13.4% | [19] 7.68% | [20] 8.23%

CCN1C(=O)N(CC)C2C1NN=c1s/c(=C\c3cc4ccccc4[nH]3)c(=O)n12 (stereo not given)
active: [2] 5.58% | [5] 7.49% | [7] -5.91% | [17] 7.63% | [18] 2.17% | [19] -8.2%
inactive: [1] 12% | [3] 32.1% | [4] 45.1% | [6] 13.2% | [8] 22.2% | [9] 17.4% | [10] 52.2% | [11] 23.1% | [12] 54.5% | [13] 11.2% | [14] 18.7% | [15] 59.6% | [16] 11.7% | [20] 11.1%

Cc1c(N2CN3C[C@H](C)N4CN(c5c(C)n(C)n(-c6ccccc6)c5=O)CN5C[C@@H](C)N(C2)C3C54)c(=O)n(-c2ccccc2)n1C (stereo not given in full)
active: [20] -17.9%
inactive: [1] 96.4% | [2] 102% | [3] 107% | [4] 101% | [5] 105% | [6] 94.2% | [7] 102% | [8] 96.7% | [9] 96% | [10] 101% | [11] 101% | [12] 96.1% | [13] 100% | [14] 77.6% | [15] 110% | [16] 103% | [17] 87.5% | [18] 117% | [19] 102%

O=C(CCCCCCCCC(=O)N/N=C\c1cc(Cl)ccc1O)N/N=C\c1cc(Cl)ccc1O
active: [7] -37.9% | [8] 0.989% | [16] 9.47%
inactive: [1] 15.6% | [2] 58.9% | [3] 55.6% | [4] 34.8% | [5] 29.5% | [6] 26.6% | [9] 14.1% | [10] 41.7% | [11] 18.6% | [12] 54.7% | [13] 28.7% | [14] 19% | [15] 45.7% | [17] 11.6% | [18] 73.4% | [19] 12.1% | [20] 15.3%

Clc1nccc2c(-c3csc(-c4c[nH]c5ccccc45)n3)c[nH]c12
active: [1] -39.6%
inactive: [2] 23.6% | [3] 41.4% | [4] 71.8% | [5] 20.9% | [6] 40.1% | [7] 55.8% | [8] 43.9% | [9] 28.2% | [10] 23.9% | [11] 79.5% | [12] 63.2% | [13] 59.2% | [14] 25.9% | [15] 55.8% | [16] 24.4% | [17] 52.3% | [18] 32.7% | [19] 31.1% | [20] 40.5%

O=C(Nc1nc(C(=O)N2CCN(C(c3ccccc3)c3ccccc3)CC2)cs1)c1ccc(NC2CCCCC2)c([N+](=O)[O-])c1
inactive: [1] 96.9% | [2] 86.1% | [3] 86.1% | [4] 85.9% | [5] 83.5% | [6] 76.1% | [7] 60.6% | [8] 67.1% | [9] 91.5% | [10] 100% | [11] 104% | [12] 77.9% | [13] 85.6% | [14] 66.1% | [15] 100% | [16] 86.6% | [17] 78.4% | [18] 87.6% | [19] 95% | [20] 77.9%

CCCCCCC(CCCC)COC(=O)c1ccc(Cl)cc1 (stereo not given)
inactive: [1] 107% | [2] 121% | [3] 95% | [4] 109% | [5] 113% | [6] 96.5% | [7] 96.5% | [8] 98.7% | [9] 103% | [10] 112% | [11] 109% | [12] 112% | [13] 105% | [14] 98% | [15] 110% | [16] 110% | [17] 100% | [18] 93.9% | [19] 105% | [20] 98.8%
